Test results: PubChem BioAssay (Tox21)
Results filed as inconclusive are left out. Entries that show only a call come without a potency. Active and inactive are the calls of the source. Unless noted, calls come from the whole dose curve.

How the values were obtained:
[1] = Nuclear factor erythroid 2-related factor 2/antioxidant responsive element (Nrf2/ARE) small molecule agonists: qHTS cell viability counter screen in human keratinocytes (AID 1919968; active = well fitted curve in the direction sought with a large enough effect in the repeat runs; an effect the other way counts as inactive or inconclusive; note: nearly all actives have a fitted effect of over 55% in size)
How it was run: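 Fluorescence read-out from CellTiter-Fluor after 1 h at 37 C. Wells held HaCaT-derived ARE-luciferase reporter cells (1,500/well) treated 23 h with DMSO-dissolved compounds. Run in the same wells as the luciferase agonist read.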

[2] = Nuclear factor erythroid 2-related factor 2/antioxidant responsive element (Nrf2/ARE) small molecule agonists: luciferase reporter gene qHTS assay in human keratinocytes (AID 1919969); note: nearly all actives have a fitted effect of over 35% in size; note: potency is the fitted concentration of half-maximal effect
[3] = biological target: Gonadotropin-releasing hormone receptor (Homo sapiens) (UniProt P30968); experiment: Human gonadotropin-releasing hormone receptor (GnRHR) small molecule agonists, calcium flux assay in GnRHR-HEK293 cells (AID 1920063); note: nearly all actives have a fitted effect of over 35% in size
Sequence of Gonadotropin-releasing hormone receptor (Homo sapiens) (P30968 whole entry, looked up): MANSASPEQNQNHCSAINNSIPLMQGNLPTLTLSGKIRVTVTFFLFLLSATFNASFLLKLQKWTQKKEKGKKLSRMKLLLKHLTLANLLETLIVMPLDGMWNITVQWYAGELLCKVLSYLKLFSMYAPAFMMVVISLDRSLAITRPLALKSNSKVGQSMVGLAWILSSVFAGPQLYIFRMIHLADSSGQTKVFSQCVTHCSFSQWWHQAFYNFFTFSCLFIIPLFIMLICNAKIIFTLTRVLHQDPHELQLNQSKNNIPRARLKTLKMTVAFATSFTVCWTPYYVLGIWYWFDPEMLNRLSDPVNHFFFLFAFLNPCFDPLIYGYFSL
How it was run: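 Calcium-dye fluorescence, Ex/Em=480/540, recorded every 1 sec over 3 min after compound addition to GnRHR-HEK293 cells. Cells had been seeded 18 hours earlier and dye-loaded for 1 hour at 37 C. Fifteen concentrations, triplicates.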

[4] = biological target: KiSS-1 receptor (Homo sapiens) (UniProt Q969F8); experiment: Human kisspeptin (KISS1R) small molecule agonists, calcium flux assay in KISS1R-HEK293 cells (AID 1920064; active = well fitted curve in the direction sought with a large enough effect in the repeat runs; an effect the other way counts as inactive or inconclusive)
Sequence of KiSS-1 receptor (Homo sapiens) (Q969F8 whole entry, looked up): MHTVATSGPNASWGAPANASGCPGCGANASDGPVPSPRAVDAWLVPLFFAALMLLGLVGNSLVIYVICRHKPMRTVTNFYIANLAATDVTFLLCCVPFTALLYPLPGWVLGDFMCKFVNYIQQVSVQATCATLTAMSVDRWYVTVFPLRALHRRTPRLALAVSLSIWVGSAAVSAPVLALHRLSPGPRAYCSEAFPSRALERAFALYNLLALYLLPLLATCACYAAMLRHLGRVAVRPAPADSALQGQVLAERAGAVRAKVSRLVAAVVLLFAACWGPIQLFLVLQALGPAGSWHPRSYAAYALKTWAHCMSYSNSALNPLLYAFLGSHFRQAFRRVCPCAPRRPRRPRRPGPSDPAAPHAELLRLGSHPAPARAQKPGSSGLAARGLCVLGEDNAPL
How it was run: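 Calcium flux read-out: kinetic fluorescence at Ex/Em=480/540, 1 s intervals over 3 min, after pin-tool compound addition to dye-loaded KISS1R-HEK293 cells. Fifteen concentrations, triplicates.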

[5] = G protein-coupled receptor (GPCR) small molecule agonists, calcium flux assay: HEK293 wild type cell line counter screen (AID 1920065)
How it was run: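 Agonist mode; 18 h seeding at 37 C, 1 h dye load at 37 C; compounds pinned from DMSO, ATP as positive control; kinetic fluorescence 480/540 nm, 3 min, 1 s reads; 15 concentrations, triplicate.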

[6] = p53 small molecule agonists, cell-based qHTS assay with human liver microsomes: qHTS cell viability counter screen (AID 1963579); note: nearly all actives have a fitted effect of over 45% in size
How it was run: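 In this multiplexed counter screen, the reporter plates were subsequently treated with CellTiter-Glo so that cell viability, reflected by luminescence, could be recorded for p53RE-bla cells dosed 16 h with compounds under microsomal activation (HLM and NADPH).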

[7] = p53 small molecule agonists, cell-based qHTS assay with rat liver microsomes: qHTS cell viability counter screen (AID 1963580); note: nearly all actives have a fitted effect of over 45% in size
How it was run: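 After the beta-lactamase ratio was read, CellTiter-Glo was added to the same wells and luminescence measured at 30 min; cells had been treated 16 h at 37 C with compounds, rat liver microsomes and NADPH (0.5 mg/mL final each).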

[8] = p53 small molecule agonists, cell-based qHTS assay: qHTS cell viability counter screen (AID 1963581); note: nearly all actives have a fitted effect of over 45% in size
How it was run: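 Cytotoxicity read-out: ATP-based luminescence (CellTiter-Glo, 30 min RT) measured in the same wells as the p53 reporter assay, HCT-116 p53RE-bla cells, 16 h compound exposure at 37 C.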

[9] = biological target: 5-hydroxytryptamine receptor 2A (Homo sapiens) (UniProt P28223); experiment: 5-hydroxytryptamine receptor 2A (HTR2A) small molecule agonists, cell-based qHTS assay (AID 1963587); note: nearly all actives have a fitted effect of over 30% in size
Sequence of 5-hydroxytryptamine receptor 2A (Homo sapiens) (P28223 whole entry, looked up): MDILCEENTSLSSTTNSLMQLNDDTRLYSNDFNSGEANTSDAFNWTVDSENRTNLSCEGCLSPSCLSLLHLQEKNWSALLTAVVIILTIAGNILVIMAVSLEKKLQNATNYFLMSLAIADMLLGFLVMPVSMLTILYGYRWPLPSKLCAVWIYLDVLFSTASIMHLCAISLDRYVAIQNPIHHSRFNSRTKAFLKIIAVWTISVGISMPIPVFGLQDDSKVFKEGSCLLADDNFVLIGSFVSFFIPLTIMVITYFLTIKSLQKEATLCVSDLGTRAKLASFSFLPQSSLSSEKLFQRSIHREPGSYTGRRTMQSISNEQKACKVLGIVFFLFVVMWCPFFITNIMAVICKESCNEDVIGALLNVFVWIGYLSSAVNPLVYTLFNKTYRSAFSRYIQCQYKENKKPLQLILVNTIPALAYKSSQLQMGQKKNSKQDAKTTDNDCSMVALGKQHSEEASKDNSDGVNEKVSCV
How it was run: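 CHO cells stably expressing human HTR2A, plated 18 h, loaded with calcium dye 1 h at 37 C. Agonist mode: compounds added and intracellular calcium fluorescence recorded kinetically for 2 min at 1 sec intervals.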

[10] = biological target: Muscarinic acetylcholine receptor M1 (Homo sapiens) (UniProt P11229); experiment: Cholinergic receptor muscarinic 1 (CHRM1) small molecule antagonists, cell-based qHTS assay (AID 1963588); note: nearly all actives have a fitted effect of over 40% in size
Sequence of Muscarinic acetylcholine receptor M1 (Homo sapiens) (P11229 whole entry, looked up): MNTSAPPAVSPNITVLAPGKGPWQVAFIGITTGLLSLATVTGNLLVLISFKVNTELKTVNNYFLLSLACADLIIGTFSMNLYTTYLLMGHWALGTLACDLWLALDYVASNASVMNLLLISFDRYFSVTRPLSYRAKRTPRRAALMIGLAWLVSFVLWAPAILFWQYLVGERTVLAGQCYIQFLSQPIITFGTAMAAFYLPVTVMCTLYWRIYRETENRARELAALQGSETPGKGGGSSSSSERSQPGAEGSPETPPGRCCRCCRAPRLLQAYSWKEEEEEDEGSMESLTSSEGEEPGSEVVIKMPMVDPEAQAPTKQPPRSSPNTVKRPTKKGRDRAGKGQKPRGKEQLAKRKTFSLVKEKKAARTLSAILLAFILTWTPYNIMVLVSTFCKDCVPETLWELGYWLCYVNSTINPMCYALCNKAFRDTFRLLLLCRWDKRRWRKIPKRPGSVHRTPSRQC
How it was run: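 Compounds were tested at 15 concentrations in three independent runs. Dye-loaded CHRM1-CHO cells were exposed 5 min at room temperature before stimulation by acetylcholine added at 50nM. Intracellular calcium was read kinetically on FDSS for 3 min.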

[11] = cAMP Responsive Elements (CRE) small molecule agonists, cell-based qHTS assay (AID 1963590)
How it was run: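 Beta-lactamase reporter readout: LiveBLAzer B/G FRET substrate, 2 h at room temperature, added after 3 h compound treatment of CRE-bla HEK 293T cells at 37 C/5% CO2.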

[12] = cAMP Responsive Elements (CRE) small molecule antagonists, cell-based qHTS assay (AID 1963591; active = well fitted inhibition curve with a large enough effect in the signal ratio in the repeat runs, not every such curve was filed as active; the % refers to the signal ratio)
How it was run: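 HEK293T CRE-bla; 18 h preincubation; compound pin-transfer; NKH477 0.25 uM final, 3 h, 37 C; LiveBLAzer FRET substrate 2 h RT.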

[13] = biological target: Beta-2 adrenergic receptor (Homo sapiens) (UniProt P07550); experiment: Adrenergic beta2 receptor (ADRB2) small molecule antagonists, cell-based qHTS assay (AID 1963592); note: series mostly up to about 92 µM; nearly all actives have a fitted effect of over 50% in size
Sequence of Beta-2 adrenergic receptor (Homo sapiens) (P07550 whole entry, looked up): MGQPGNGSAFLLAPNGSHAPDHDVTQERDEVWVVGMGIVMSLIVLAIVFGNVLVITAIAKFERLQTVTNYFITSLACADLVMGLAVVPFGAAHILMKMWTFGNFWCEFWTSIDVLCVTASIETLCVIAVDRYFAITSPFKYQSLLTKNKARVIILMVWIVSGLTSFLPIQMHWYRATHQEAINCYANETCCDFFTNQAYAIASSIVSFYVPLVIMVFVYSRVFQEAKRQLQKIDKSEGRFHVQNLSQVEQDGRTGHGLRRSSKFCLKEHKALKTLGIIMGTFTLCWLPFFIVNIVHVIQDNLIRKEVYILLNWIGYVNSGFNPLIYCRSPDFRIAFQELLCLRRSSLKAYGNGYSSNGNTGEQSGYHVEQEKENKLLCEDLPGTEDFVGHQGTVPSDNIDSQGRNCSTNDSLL
How it was run: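 Assay format: CHO-ADRB2 cells, 18-20hr seeding at 37C/5% CO2, then compound plus 1nM isoproterenol agonist mix for 0.5hr RT. Homogeneous time-resolved fluorescence cAMP detection after 1hr, expressed as 665/615 nm ratio.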

[14] = biological target: Beta-2 adrenergic receptor (Homo sapiens) (UniProt P07550); experiment: Adrenergic beta2 receptor (ADRB2) small molecule agonists, cell-based qHTS assay (AID 1963593);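 note: CHO cells stably overexpressing human ADRB2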
How it was run: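 CHO cells stably over-expressing ADRB2 were plated overnight at 37C, then dosed with compounds plus a stimulation mix containing 100uM IBMX and 25uM Ro-20-1724 for 0.5hr at room temperature. cAMP was measured by HTRF competition, 1hr.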

[15] = biological target: D(2) dopamine receptor (Homo sapiens) (UniProt P14416); experiment: Dopamine D2 receptor (DRD2) small molecule agonists, cell-based qHTS assay (AID 1963594); note: nearly all actives have a fitted effect of over 35% in size
Sequence of D(2) dopamine receptor (Homo sapiens) (P14416 whole entry, looked up): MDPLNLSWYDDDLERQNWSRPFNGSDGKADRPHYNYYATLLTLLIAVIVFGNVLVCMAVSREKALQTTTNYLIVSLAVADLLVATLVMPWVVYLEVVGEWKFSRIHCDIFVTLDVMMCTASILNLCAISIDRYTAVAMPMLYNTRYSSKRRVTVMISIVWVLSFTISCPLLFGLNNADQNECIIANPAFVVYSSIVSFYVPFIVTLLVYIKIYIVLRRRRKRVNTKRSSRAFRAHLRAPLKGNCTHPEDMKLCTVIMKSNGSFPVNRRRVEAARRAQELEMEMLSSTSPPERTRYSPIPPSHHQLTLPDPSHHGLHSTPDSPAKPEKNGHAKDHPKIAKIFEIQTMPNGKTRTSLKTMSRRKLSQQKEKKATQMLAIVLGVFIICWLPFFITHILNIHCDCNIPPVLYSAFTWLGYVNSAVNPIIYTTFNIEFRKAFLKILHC
How it was run: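 HEK293 cells stably expressing human DRD2, pre-treated with PDE inhibitor Ro20-1724 (0.1 mM final) and compound 10 min at room temperature, then stimulated with NKH477 (200nM […]) for 30 min. cAMP read by HTRF (665/620 nm).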

[16] = biological target: D(2) dopamine receptor (Homo sapiens) (UniProt P14416); experiment: Dopamine D2 receptor (DRD2) small molecule antagonists, cell-based qHTS assay (AID 1963595; active = well fitted inhibition curve with a large enough effect in the signal ratio in the repeat runs, with a control signal flat; the % refers to the signal ratio)
How it was run: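 HEK293 cells stably expressing DRD2, preincubated with 0.1 mM Ro20-1724 and compounds 10 min, were stimulated with 200 nM NKH477 plus 12 nM quinpirole for 30 min at room temperature; cAMP measured by HTRF (665/620 nm).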

[17] = biological target: 5-hydroxytryptamine receptor 2A (Homo sapiens) (UniProt P28223); experiment: 5-hydroxytryptamine receptor 2A (HTR2A) small molecule antagonists, cell-based qHTS assay (AID 1963586); note: nearly all actives have a fitted effect of over 45% in size
How it was run: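 CHO cells stably expressing human HTR2A were plated for 18 h at 37 C, then loaded with calcium dye for 1 h. Compounds were preincubated 5 min at room temperature before DOI (4 nM solution) was added. Kinetic fluorescence was read for 3 min.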

[18] = biological target: Muscarinic acetylcholine receptor M1 (Homo sapiens) (UniProt P11229); experiment: Cholinergic receptor muscarinic 1 (CHRM1) small molecule agonists, cell-based qHTS assay (AID 1963589); note: nearly all actives have a fitted effect of over 35% in size
How it was run: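 Calcium flux read-out: kinetic fluorescence at 1 sec intervals after pin-tool compound addition to dye-loaded CHRM1-CHO cells (human M1). Agonist mode; 15 concentrations tested in triplicate independent runs.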

| SMILES | Potency [1] | Potency [2] | Potency [3] | Potency [4] | Potency [5] | Potency [6] | Potency [7] | Potency [8] | Potency [9] | Potency [10] | Potency [11] | Potency [12] | Potency [13] | Potency [14] | Potency [15] | Potency [16] | Potency [17] | Potency [18] |
| --- | --- | --- | --- | --- | --- | --- | --- | --- | --- | --- | --- | --- | --- | --- | --- | --- | --- | --- |
| CC(=O)N(CC(O)CO)c1c(I)c(C(=O)NCCO)c(I)c(C(=O)NCC(O)CO)c1I (stereo not drawn) | inactive | inactive | inactive | inactive | inactive | inactive | inactive | inactive | inactive | inactive | inactive | inactive | inactive | inactive | inactive | inactive | – | – |
| C=C1CCC2CC1C2(C)C (stereo not drawn) | inactive | inactive | inactive | inactive | inactive | inactive | inactive | – | inactive | inactive | inactive | inactive | inactive | inactive | inactive | inactive | inactive | inactive |
| CC(=O)Nc1ccc(OCCOCCOc2ccc(NC(C)=O)cc2)cc1 | inactive | inactive | inactive | inactive | inactive | inactive | inactive | – | inactive | inactive | inactive | inactive | inactive | inactive | inactive | inactive | inactive | inactive |
| Cc1onc(-c2ccccc2Cl)c1C(=O)N[C@@H]1C(=O)N2[C@@H]1SC(C)(C)[C@@H]2C(=O)O | inactive | inactive | inactive | inactive | inactive | inactive | inactive | inactive | – | – | inactive | inactive | inactive | inactive | inactive | inactive | – | – |
| Cn1c(NCCN(CCO)CCCc2ccc([N+](=O)[O-])cc2)cc(=O)n(C)c1=O | inactive | inactive | inactive | inactive | inactive | inactive | inactive | inactive | – | – | inactive | inactive | inactive | inactive | inactive | inactive | – | inactive |
| O=C(O)c1cccnc1Nc1cccc(C(F)(F)F)c1 | inactive | 23.7 µM (active) | inactive | inactive | inactive | inactive | inactive | inactive | – | – | – | inactive | inactive | – | inactive | inactive | – | – |
| CCN1CCN(C(=O)N[C@@H](C(=O)N[C@@H]2C(=O)N3[C@@H]2SC(C)(C)[C@H]3C(=O)O)c2ccccc2)C(=O)C1=O | inactive | inactive | inactive | inactive | inactive | inactive | inactive | inactive | – | – | inactive | – | inactive | – | inactive | inactive | – | – |
| Cc1onc(-c2ccccc2)c1-c1ccc(S(N)(=O)=O)cc1 | inactive | inactive | inactive | inactive | inactive | inactive | inactive | inactive | – | – | inactive | inactive | inactive | inactive | inactive | inactive | – | – |
| CNc1ncnc2nc[nH]c12 | inactive | inactive | inactive | inactive | inactive | inactive | inactive | – | inactive | inactive | inactive | inactive | inactive | inactive | inactive | inactive | inactive | inactive |
| CCC(C)C(C)=O (stereo not drawn) | inactive | inactive | inactive | inactive | inactive | inactive | inactive | – | inactive | inactive | inactive | inactive | inactive | inactive | inactive | inactive | inactive | inactive |
| CCCCNc1ccc(C(=O)OCCOCCOCCOCCOCCOCCOCCOCCOCCOC)cc1 | inactive | inactive | inactive | inactive | inactive | inactive | inactive | – | inactive | inactive | inactive | inactive | inactive | inactive | inactive | inactive | inactive | inactive |
| O=c1oc2cc(O)ccc2c2oc3cc(O)ccc3c12 | inactive | 29.4 µM (active) | inactive | inactive | inactive | inactive | inactive | – | inactive | inactive | – | – | – | – | – | – | inactive | inactive |
| CCOC(=O)c1ccc(C#Cc2ccc3c(c2)C(C)(C)CCS3)nc1 | inactive | inactive | inactive | inactive | inactive | inactive | inactive | inactive | inactive | inactive | – | – | – | inactive | inactive | inactive | – | inactive |
| CCC(C)OC(C)CC (stereo not drawn) | inactive | inactive | inactive | inactive | inactive | inactive | inactive | inactive | inactive | inactive | inactive | – | inactive | inactive | inactive | – | – | – |
| CCC1(C)CC(=O)NC1=O (stereo not drawn) | inactive | inactive | inactive | inactive | inactive | inactive | inactive | inactive | – | – | inactive | inactive | inactive | inactive | inactive | inactive | – | – |
| CC(C)(C)C(O)/C=C/c1ccc2c(c1)OCO2 (stereo not drawn) | inactive | inactive | inactive | inactive | inactive | inactive | inactive | – | inactive | inactive | inactive | inactive | inactive | inactive | inactive | inactive | inactive | inactive |
